USP30 block = inhibitors of human USP30 deubiquitinase; AID 1645860; purified USP30, Ub-rhodamine cleavage fluorescence; actives 5.3% (n = 47,000); inhibition, % at 25 µM; Q70CQ3
USP28 inh = blocks human USP28 ubiquitin-rhodamine cleavage; purified USP28, Ub-rhodamine cleavage fluorescence, 30 min; actives 3% (n = 47,000); Q96RU2; inhibition, % at 25 µM; AID 1645857
USP17 inh = inhibitors of human USP17 deubiquitinase | A8MUK1 | purified USP17, Ub-rhodamine cleavage fluorescence, 3 h | inhibition, % at 50 µM | actives 6.5% (n = 47,000)
Target sequence (A8MUK1 whole entry, looked up): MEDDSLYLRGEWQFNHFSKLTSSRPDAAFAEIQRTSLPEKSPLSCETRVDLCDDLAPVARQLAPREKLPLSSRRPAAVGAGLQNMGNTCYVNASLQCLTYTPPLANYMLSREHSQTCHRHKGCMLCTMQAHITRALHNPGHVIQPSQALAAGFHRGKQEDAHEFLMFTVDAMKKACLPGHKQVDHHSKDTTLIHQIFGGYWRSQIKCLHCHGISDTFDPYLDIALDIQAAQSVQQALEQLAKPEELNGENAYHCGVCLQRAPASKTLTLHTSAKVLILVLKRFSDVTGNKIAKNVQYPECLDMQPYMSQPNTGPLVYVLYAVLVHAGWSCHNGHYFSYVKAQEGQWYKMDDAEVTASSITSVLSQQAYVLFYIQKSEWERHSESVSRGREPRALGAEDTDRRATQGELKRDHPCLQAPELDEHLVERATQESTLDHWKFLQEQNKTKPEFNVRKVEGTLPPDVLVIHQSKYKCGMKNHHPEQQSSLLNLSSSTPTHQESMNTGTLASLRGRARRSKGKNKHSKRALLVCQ
* = called active by the depositor; . = no result shown. Only some compounds are listed: those with a hit (about 11% of all), similar ones and a draw of the others. No stated cut-off is given here; in the data, active means inhibition above about 30%; inactive means the rest.

SMILES	USP30 block	USP28 inh	USP17 inh
CCOc1cc(C2NC(=O)c3c(sc4c3CCN(C)C4)N2)ccc1OC(=O)c1ccccc1 (stereo not drawn)	-68	-21	-18
Cc1oc2cc3oc(=O)c(CC(=O)N4CCC5(O)CCCCC5C4)c(C)c3cc2c1C (stereo not drawn)	23	7	5
O=C(CSc1nnc2n1CCN2c1ccccc1)Nc1ccc(OC(F)(F)F)cc1	29	9	24
O=C1CCC[C@]2(CN(C(=O)c3cn4cc(Cl)ccc4n3)C[C@H]2c2ccccc2F)N1	25	8	9
CCCN1CCN(C(=O)c2cnc(NCc3ccc4c(c3)OCO4)nc2C)CC1	-18	-4	-6
Cc1ccc(NC(=O)c2ccn(COc3ccc(F)cc3)n2)nc1	8	10	60*
CCN(CC)c1cc(C)c2cc(NC(=O)CCc3ccc(OC)cc3)ccc2n1	5	46*	13
O=C(COc1ccc(Cl)cc1)Nc1noc(-c2ccccc2)n1	69*	58*	4
O=C(c1cc(C2CC2)[nH]n1)N1CCN(Cc2ccccc2)CC1	34*	17	18
CC1=C(C(=O)N2CCOCC2)C(c2cccs2)n2c(nc3ccccc32)N1 (stereo not drawn)	-71	-18	-15
CCC(C)(C)NC(=O)CN1CCC2(CCC1=O)NC(=O)c1ccccc1O2 (stereo not drawn)	29	11	15
Cc1nnc(-c2ccc3ccn(CC(=O)NC4CCCCCC4)c3c2)o1	16	7	7
COc1ccccc1N1CCN(C(=O)CC(c2ccccc2)c2ccccc2)CC1	0	1	-9
CC1Oc2ccc(NC(=O)c3cccc(NC(=O)c4cccs4)c3)cc2NC1=O (stereo not drawn)	-4	1	38*
COc1ccc(CC(NC(C)=O)C(=O)NC2CCN(c3c(Cc4ccccc4)c(C)nc4ncnn34)CC2)c(OC)c1 (stereo not drawn)	-3	1	5
CCC(=O)N1CCCc2ccc(NC(=O)c3ccccc3OC)cc21	9	11	-8
CCC(=O)N(C1CCOCC1)C1CCN(S(=O)(=O)c2ccc(C)cc2C)CC1	-3	-11	-12
O=c1[nH]c2cc(Br)cnc2[nH]1	-177	-45	-4
O=c1[nH]c(C2CCN(S(=O)(=O)c3ccc(S(=O)(=O)NC4CC4)cc3)CC2)nc2c1nnn2Cc1cccc(F)c1	-30	11	11
COc1cc(C(=O)Nc2ccccc2Cc2ccccc2)cc(OC)c1OC	36*	4	32*
CSc1ccc(CNC(=O)Cc2c(C)n[nH]c2C)cc1	34*	8	15
O=C(c1ccn[nH]1)N1CCc2c(nc(N3CCCCC3)[nH]c2=O)C1	-8	6	3
CCCCSc1ncnc2c1sc1nc(C(C)C)c3c(c12)CCC3	-6	-7	-4
Cc1cc(C)n2nc(C(=O)Nc3nc4ccc(F)cc4s3)nc2n1	-128	-15	5
O=C(NCc1cccc(Cl)c1)c1sc2ncccc2c1-n1cccc1	-57	31*	16
SMILES	USP30 block	USP28 inh	USP17 inh
CCN(CCO)c1ncnc2c1sc1nc(-c3ccccc3)c3c(c12)CCC3	-69	4	33*
CC/C=C\C/C=C\C/C=C\CCCCCCCC(=O)O	53*	74*	88*
COc1ccc(OC)c(C2c3[nH]c4ccccc4c3C[C@@H]3C(=O)N(Cc4ccc5c(c4)OCO5)CC(=O)N23)c1 (stereo partly drawn)	-147	-19	-16
O=C(CCc1nnc2n(Cc3ccccc3)c(=O)c3ccccc3n12)N1CCN(c2ccccn2)CC1	60*	26	35*
Cc1ccc(S(=O)(=O)Nc2ccc(Cl)cc2)cc1NC(=O)CC(=O)c1ccccc1	-2	7	38*
COc1ccc(N2CC(C(=O)Nc3c(C)cccc3C)CC2=O)cc1 (stereo not drawn)	-8	-2	-6
O=S1(=O)CCC(S(=O)(=O)Nc2cccc(C(F)(F)F)c2)C1 (stereo not drawn)	-96	-8	-38
Cc1noc(C)c1CN1CCN(C(=O)c2cc(F)cc(F)c2)CC1	0	-7	6
Cc1noc2ncnc(N(Cc3ccco3)CC3CCCO3)c12 (stereo not drawn)	0	6	3
COc1cc2oc(=O)cc(CN3CCCCC3)c2cc1OC	2	-4	45*
CCC1Oc2ccc(C(=O)c3ccco3)cc2N(CC(=O)NC(C)(C)C)C1=O (stereo not drawn)	-13	-4	-4
Cc1cccc(Nc2nccnc2C2CCCN2C(=O)c2cscn2)n1 (stereo not drawn)	24	20	4
Cc1ccc(CN2CC[C@@H]3[C@@H]2CCN3S(=O)(=O)C2CC2)o1	-11	-11	-22
CCn1cc(C(=O)Nc2ccc3ccccc3c2)c(=O)c2ccc(C)nc21	-98	-13	33*
COc1cccc(S(=O)(=O)N2C[C@@H]3C[C@H]2C[C@@H]3NC(=O)c2ccccc2)c1	-48	-12	-1
Cc1cccc(NC(=O)CCCSc2nc3ccccc3[nH]2)c1	-13	15	3
CC(=O)NS(=O)(=O)c1ccc(NC(=O)/C=C/c2cn(-c3ccccc3)nc2-c2ccccc2)cc1	-28	25	25
Cc1ccc(C)c(CN2CCC(CNC(=O)CCc3nnc4ccc(N5CCCCC5)nn34)CC2)c1	-34	33*	3
COc1ccc(C2CC(=O)N(CCc3ccccc3)C(=O)C2)cc1OC	2	-6	1
N#C/C(=C\c1ccc(OCc2cccc(C(=O)O)c2)cc1)c1ccc(F)cc1	0	29	69*
Cc1nn(-c2ccc(F)cc2)cc1-c1noc(C(=O)NCc2ccccn2)n1	85*	21	.
COc1cccc(C(=O)Nc2ccc(N3CCCC3=O)c(C)c2)c1OC	-3	7	2
COc1c(O)c(C)c(C)c(O)c1OC (tested in a mixture with another compound)	15	4	29
NC(=O)/C=C/c1ccccc1	6	-2	0
O=C(c1ccc([N+](=O)[O-])cc1)N1CCc2[nH]c3ccccc3c2C1	-10	3	26
SMILES	USP30 block	USP28 inh	USP17 inh
Cc1ccc(Nc2nc(NCc3ccco3)c3ccccc3n2)cc1	60*	67*	82*
Cc1nnc(-c2nnc(NCc3ccc(Cl)cc3)c3ccccc23)o1	37*	13	52*
COc1ccc(Nc2nnc(Cc3ccc(Cl)cc3)c(=O)[nH]2)cc1	4	-8	-3
N#C/C(=C\c1cn(CCC(N)=O)c2ccccc12)c1nc2ccccc2[nH]1	-130	-23	40*
COc1cccc(-c2cc3n(C)c(C)c(CCC(=O)NCc4ccccc4)c(=O)n3n2)c1	0	0	-4
Cc1cc(C)cc(-n2cnc3cc(C(=O)NCCC4=CCCCC4)ccc32)c1	15	63*	0
COc1c2c(cc3cc(O)c4c(=O)cc(C)oc4c13)CCC2=O	-6	27	60*

Source: PubChem BioAssay
